Test systems include DU-145 prostate; K-562 leukemia; MALME-3M melanoma; MDA-MB-231 breast; RXF 393 renal; SF-268 CNS; SF-295 CNS; SF-539 CNS; UACC-257 melanoma; M14 melanoma; HCT-15 colon; HT29 colon; SNB-75 CNS; U251 CNS; PC-3 prostate; SK-MEL-5 melanoma; UACC-62 melanoma; LOX IMVI melanoma; SK-MEL-28 melanoma; SNB-19 CNS.
What all share (assay): NCI-60 one-dose screen, 48 h (100 = growth as untreated, 0 = no growth, -100 = all killed)
Common to all, as to details: 10 µM unless noted

Molecules are shown by their SMILES. About 83,000 compounds went through this panel and 20% of them were active in at least one assay; those are over-represented in the sample as a whole.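 Cell lines were cultured in 96-well plates, exposed to a single compound concentration, and assessed for percent growth 48 hours later.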 A number with no mark means an inactive call. Activity calls are given as the source filed them. The calls were made as follows: active = growth percent below 10; inactive = the rest.

`CCN1CCN(CC(=O)Nc2nc3ccc(NCc4ccc(F)cc4)cc3s2)CC1`: the growth in the experiment on DU-145 prostate was 95.1%; in the experiment on K-562 leukemia it was 58.8%; in the experiment on MALME-3M melanoma it was 90.7%; with MDA-MB-231 breast, 91%; with RXF 393 renal, 94.8%; with SF-268 CNS, 94.3%. Also, the growth with SF-295 CNS is 99%; with SF-539 CNS, 74.1%; in the experiment on UACC-257 melanoma, 108%; in the experiment on M14 melanoma, 91.4%; in the experiment with HCT-15 colon, 67.3%; with HT29 colon, 77.4%. Further, the growth with SNB-75 CNS was 90.8%; in the experiment with U251 CNS, 81.9%; with PC-3 prostate, 78.9%; in the experiment with SK-MEL-5 melanoma it was 90.8%; with UACC-62 melanoma, 87.4%; in the experiment with LOX IMVI melanoma it was 78.6%. The growth in the experiment with SK-MEL-28 melanoma was 102%.

Take `O=C1c2ccccc2C(=O)c2c1c(C(=O)NCc1ccccc1)c1ccccn21`: the growth with DU-145 prostate was 104%; with K-562 leukemia it was 84.5%; in the experiment with MALME-3M melanoma it was 108%; with MDA-MB-231 breast, 96.8%; in the experiment with RXF 393 renal it was 104%; in the experiment with SF-268 CNS it was 104%. Further, the growth was 98.1% in the experiment with SF-295 CNS; 104% in the experiment on SF-539 CNS; 90.2% with UACC-257 melanoma; 105% in the experiment with M14 melanoma; 114% with HCT-15 colon; 80.6% with HT29 colon. In addition, the growth in the experiment on SNB-75 CNS was 94.9%; in the experiment on U251 CNS it was 93.6%; in the experiment with PC-3 prostate, 95.4%; with SK-MEL-5 melanoma, 99.6%; with UACC-62 melanoma it was 92.2%; in the experiment with LOX IMVI melanoma, 103%. Besides, in the experiment on SK-MEL-28 melanoma, the growth is 113%.

`CC1(C)OB(O)c2cc(-c3nc4ccc5[nH]ncc5c4c4c3CCCC4)ccc21`: the growth in the experiment with DU-145 prostate is 54.8%; with K-562 leukemia, 44.5%; with MALME-3M melanoma, 60.5%; in the experiment with MDA-MB-231 breast it was 47.9%; with RXF 393 renal it was 35.3%; in the experiment on SF-268 CNS, 57.4%. Also, the growth in the experiment with SF-295 CNS was 63.1%; with SF-539 CNS, 73.6%; in the experiment with UACC-257 melanoma it was 77.5%; in the experiment with M14 melanoma, 52%; with HCT-15 colon, 38.2%; with HT29 colon it was 56.3%. Besides, the growth in the experiment with SNB-75 CNS was 75%; with SNB-19 CNS, 90.6%; in the experiment with PC-3 prostate, 41.3%; in the experiment on SK-MEL-5 melanoma, -67.9% (active); in the experiment with UACC-62 melanoma, 37.7%; with LOX IMVI melanoma, 42%. The growth in the experiment with SK-MEL-28 melanoma was 87.4%.

Regarding `O=C(Nc1ccc(Cl)cc1)Oc1c(Cl)c(Cl)c(Cl)c(Cl)c1Cl`, the growth with DU-145 prostate was 97.9%; with K-562 leukemia it was 89.9%; in the experiment on MALME-3M melanoma, 93.7%; in the experiment with MDA-MB-231 breast it was 92.9%; with RXF 393 renal, 106%; with SF-268 CNS it was 92.9%. The growth is 83.2% with SF-295 CNS; 94.8% in the experiment with SF-539 CNS; 100% in the experiment on UACC-257 melanoma; 96.8% in the experiment with M14 melanoma; 94.5% in the experiment on HCT-15 colon; 96.1% in the experiment with HT29 colon. The growth in the experiment on SNB-75 CNS is 83.3%; in the experiment with U251 CNS, 98%; in the experiment on PC-3 prostate it was 89.4%; in the experiment with SK-MEL-5 melanoma, 95.3%; with UACC-62 melanoma, 81.3%; with LOX IMVI melanoma it was 86.1%. Further, the growth with SK-MEL-28 melanoma is 105%.

In the case of `CSC(SC)=C(C#N)c1nc2ccccc2s1`, the growth is 87.2% in the experiment on DU-145 prostate; 47.4% with K-562 leukemia; 67.9% in the experiment with MALME-3M melanoma; 52.9% in the experiment on MDA-MB-231 breast; 95.8% in the experiment on RXF 393 renal; 55.1% with SF-268 CNS. Further, the growth was 88.2% with SF-295 CNS; 60.2% in the experiment on SF-539 CNS; 54% with UACC-257 melanoma; 48.1% in the experiment on M14 melanoma; 61.8% in the experiment with HCT-15 colon; 97.2% in the experiment with HT29 colon. Moreover, the growth in the experiment with SNB-75 CNS was 74.3%; in the experiment with SNB-19 CNS, 66.9%; with PC-3 prostate, 30%; in the experiment with SK-MEL-5 melanoma, 27.9%; in the experiment on UACC-62 melanoma it was 9.44% (active); in the experiment with LOX IMVI melanoma it was 84.1%. In addition, the growth in the experiment on SK-MEL-28 melanoma was 38.8%.

On to `CCCCNC(=O)c1cc([N+](=O)[O-])cc(C2CCCCC2)c1O`, for which the growth is 57.6% with DU-145 prostate; 28.2% in the experiment on K-562 leukemia; 1.91% (active) in the experiment on MALME-3M melanoma; 31.4% with MDA-MB-231 breast; 42% in the experiment with RXF 393 renal; 43.9% in the experiment on SF-268 CNS. In addition, the growth in the experiment on SF-295 CNS was 15.9%; with SF-539 CNS, 47.9%; with UACC-257 melanoma, 24.6%; in the experiment on M14 melanoma, 44.4%; in the experiment with HCT-15 colon, 42.7%; with HT29 colon, 69.7%. The growth in the experiment with SNB-75 CNS is 58.6%; in the experiment on U251 CNS, 24.1%; in the experiment with PC-3 prostate it was 27.1%; in the experiment on SK-MEL-5 melanoma, -12.6% (active); in the experiment on UACC-62 melanoma, 20.3%; in the experiment with LOX IMVI melanoma, 36.2%. Further, in the experiment with SK-MEL-28 melanoma, the growth was 34.3%.

As for `O=C(Cc1cccc(OC(F)(F)F)c1)Nc1ccc(CCCCc2nnc(NC(=O)Cc3ccccn3)s2)nn1`, the growth with DU-145 prostate is 86.9%; in the experiment with K-562 leukemia, 45.7%; with MALME-3M melanoma, 82.8%; in the experiment with MDA-MB-231 breast, 84.6%; with RXF 393 renal, 52.1%; in the experiment on SF-268 CNS, 78.7%. The growth with SF-295 CNS was 60.6%; in the experiment on SF-539 CNS it was 81.9%; in the experiment on UACC-257 melanoma, 92.9%; with M14 melanoma, 50.8%; in the experiment on HCT-15 colon, 89.6%; in the experiment with HT29 colon, 76.6%. The growth in the experiment with SNB-75 CNS is 78.6%; in the experiment on U251 CNS, 82.3%; with PC-3 prostate it was 17.5%; with SK-MEL-5 melanoma, 62.2%; in the experiment with UACC-62 melanoma, 63.5%; with LOX IMVI melanoma, 82.8%. The growth with SK-MEL-28 melanoma was 93.8%.

For the molecule `Fc1cccc(-c2ccc3c(c2)C2(CCNCC2)CN3)c1`, the growth in the experiment with DU-145 prostate is 105%; in the experiment on K-562 leukemia it was 92.6%; in the experiment with MALME-3M melanoma it was 109%; in the experiment with MDA-MB-231 breast, 91.2%; with RXF 393 renal, 121%; in the experiment on SF-268 CNS it was 98.8%. In addition, the growth in the experiment with SF-295 CNS was 95.4%; with SF-539 CNS it was 98.8%; in the experiment with UACC-257 melanoma it was 126%; in the experiment with M14 melanoma it was 109%; in the experiment on HCT-15 colon, 94.9%; in the experiment on HT29 colon, 93.1%. Moreover, the growth in the experiment on SNB-75 CNS is 92%; in the experiment on U251 CNS it was 107%; in the experiment on PC-3 prostate, 98.1%; with SK-MEL-5 melanoma, 97.4%; in the experiment with UACC-62 melanoma, 87.4%; in the experiment on LOX IMVI melanoma, 92.2%.

Values taken from PubChem BioAssay (NCI).
